Assay outcomes deposited in PubChem by Broad Institute.
Not all results are given here.
aSyn 5UTR act – Activators via SNCA 5'UTR binding, MLPCN; alpha-synuclein 5'UTR reporter, activators screen; activity score, % (tested at 7.5 µM), hits read low; 7.1% of 300,000 active; in the data active means activity score below about -60%
Hits are given with their value; 0 = inactive.

SMILES	aSyn 5UTR act
COc1cc(C(=O)Nc2cc(-c3nc4cc(C)ccc4o3)ccc2C)cc(OC)c1OC	-129.1
CCOc1ccc2nc(SCC3CC3(Cl)Cl)[nH]c2c1 (stereo not given)	-152.8
O=C1/C(=C\c2ccco2)NC(=S)N1c1ccccc1	-84
CC(C)CC(=O)Nc1ccc2c(c1)oc1ccccc12	-227.4
O=C(CCc1nc2ccccc2s1)c1ccccc1	-84.6
C/C(=N\NC(=O)c1ccoc1C)c1ccccc1	-127.4
CCN(CC)CCCNC(=S)N1CCN(c2nc(-c3ccc(F)cc3)cs2)CC1	0
NNC(=O)c1[nH]c2ccccc2c1-c1ccccc1	0
O=Cc1cc2cc3c(cc2nc1Cl)OCCO3	-61.5
O=C(COc1ccccc1)Nc1nc2c(s1)CCCC2	-87.8
COC1=C(Nc2ccc(C)cc2)C(=O)c2ccccc2C1=O	-156
CCN1CCN(/C=N/c2nc3c(s2)CCCC3)CC1	0
O=C1OC(c2ccc(Cl)cc2)/C(=C(/O)c2ccccc2)C1=O (stereo not given)	-67
Cc1cccc(-c2noc(Cc3ccccc3)n2)c1	-169
CC(C)CCn1nc(C(=O)Nc2nc3c(s2)CCCC3)c2ccccc2c1=O	0
O=C(Nc1ccc2ncccc2c1)c1cc(Cl)ccc1Cl	-80
CCOC(=O)C(=CNc1ccc2c(c1)CCN2C(C)=O)C(=O)OCC	-78.4
CC(C)(C)OC(=O)COc1ccc(/C=N/NC(=O)CN2CCCCC2)cc1	-86
CC1Sc2ccc(C(=O)Nc3ccccc3OC(F)F)cc2NC1=O (stereo not given)	-81
ClC1(Cl)CC1CSc1nc2ccccc2[nH]1 (stereo not given)	-77.2
CCc1ccc(S(=O)(=O)/N=C2\C=C(Nc3ccc(O)cc3)C(=O)c3ccccc32)cc1	0
Cc1ccc(Oc2nnc(-c3ccc(C)cc3)c3ccccc23)cc1	-93
COc1cccc(COc2ccc3c(C)cc(=O)oc3c2)c1	-164
O=C(Nc1ccccn1)c1ccc(-c2ccccc2)cc1	0
COc1ccc(C(=O)/C=C/c2ccccc2C(F)(F)F)cc1	-68
SMILES	aSyn 5UTR act
COc1ccc(Cc2nc(-c3ccncc3)no2)cc1	-79
Cc1ccc(NC(=O)c2ccc(OC(=O)c3ccco3)cc2)cc1	-121.8
O=c1oc2ccc(Cl)cc2nc1/C=C(\O)c1cccs1	-107.6
Cc1ccc(C2=NN3C(=O)c4ccccc4C3C2)cc1 (stereo not given)	-170
O=C1c2ccccc2-c2nc3ccccc3nc21	-182
COc1ccc(OC)c(-c2cc(C3CCN(c4cc(Cl)nc(N)n4)CC3)[nH]n2)c1	0
N#C/C(=N/Nc1ccc(OC(F)(F)F)cc1)C(N)=S	-71
O=C(CN1CCCC1)Nc1nc(-c2ccc3c(c2)CCN3C(=O)c2ccccc2F)cs1	-123.5
CC(C)(C)c1ccc(C(=O)NNC(=O)C2CCCCC2)cc1	-64
S=C(NCCc1ccccc1)NN=C1CCCCCC1	-159
N/C(=N\NC(=O)Nc1ccc(Cl)cc1)c1ccccn1	-114
C/C=C/COC(=O)c1[nH]c2c(c1C)C(=O)CC(c1ccco1)C2 (stereo not given)	0
CC(=O)Nc1ccccc1C(=O)C(=O)Nc1ccc(C)c(F)c1	-264
COc1ccc(/C(N)=N/OC(=O)CCC2CCCC2)cc1	-71.1
COc1ccc(-c2csc(NC(=O)CC(C)C)n2)cc1	-127.7
O=C(c1cc(COc2ccc(F)cc2F)on1)N1CCSCC1	-117
Cc1cc(C(=O)Nc2nc3ccc(Cl)cc3s2)nn1C	-128
COCCNC(=O)CSc1nc2ccc(N3CCOCC3)cc2c(=O)n1Cc1ccc(OC)cc1	-80
CC(C)(C)c1nnc(N/N=C/c2ccccc2O)n(N)c1=O	0
CS(=O)(=O)c1ccc2nc(NC(=O)Nc3ccccc3F)sc2c1	-108.8
CC1CCN(C(=O)c2cc3ccccc3c(=O)o2)CC1	-78
Cc1nc2nc(N)nn2c(C)c1C/C=C/c1ccccc1	0
Cc1ccc(NC(=O)CNCc2ccccc2)c(Br)c1	-68.1
COc1ccc(-c2csc(Nc3ccc(C)cn3)n2)cc1	-180.3
CN(C)S(=O)(=O)c1ccc2nc(NC(=O)c3cccs3)sc2c1	-108
SMILES	aSyn 5UTR act
COc1ccc(-c2nnc(NC(=O)C3CCCO3)s2)cc1 (stereo not given)	-111.9
CC1(C)CC(=O)c2cc(N=C/C(C(=O)c3ccccc3)=C(\O)c3ccccc3)c(=O)oc2C1	-72
O=C(/C=C/Nc1ccc([N+](=O)[O-])cc1Br)c1cccc2ccccc12	-163.0
Cn1c(NC(=O)/C=C/c2ccc(Cl)c(Cl)c2)cc(=O)n(C)c1=O	-181
CCc1cccc2c(C(=O)COC(=O)c3ccc(O)cc3)c[nH]c12	-108.9
Cc1nn(-c2ccccc2)c(Cl)c1/C=N\NC(=O)c1cnccn1	-106
COc1ccc(C(=O)c2cnc(/N=C/N(C)C)s2)cc1	-93
O=C(Cn1nc(-c2ccccc2)c2ccccc2c1=O)Nc1ccccn1	-66
Cc1ccnc(NC(=O)c2ccc(S(=O)(=O)N3CCCCCC3)cc2)c1	-119.1
COc1ccc(Nc2cc(C)c3c(O)cccc3n2)cc1	-140
CCOC(=O)c1c(NC(=O)c2cc(C)oc2C)sc(C(=O)Nc2ccc(Cl)cc2)c1C	-102
Oc1ccc(-c2csc(Nc3ccccn3)n2)c(O)c1	-133.9
Cc1cccc(C(=O)Nc2nnc(-c3ccc(C(C)(C)C)cc3)s2)c1	-102
Cc1nc2ccc(CN(C)c3ccc(C(=O)N[C@@H](CCC(=O)O)C(=O)O)s3)cc2c(=O)[nH]1	0
CCOc1cc(CNc2ccc3c(c2)OCCO3)cc(Br)c1OC	0
CCc1ccc(C(=O)/C=C/c2ccc([N+](=O)[O-])o2)cc1	-151.3
Cc1ccc(N=Cc2sc(O)c3ccccc23)cc1	-237
CCN(CC)S(=O)(=O)c1ccc(N=Nc2cc(C)cc(Br)c2O)cc1	-75.9
CC(=O)Oc1ccc(-c2csc(Nc3ccc(Cl)cn3)n2)cc1	-135.1
Cc1ccc(-c2csc(NC(=O)CSc3nc(C)cs3)n2)cc1	-160
CC1=Nc2ccccc2/C1=C/c1sc(=N)n(-c2nccs2)c1O	0
Cc1nn(-c2ccccc2)c(Cl)c1/C=N/NC(=O)c1ccco1	-106
Nc1ccc(Br)cc1-c1nc2ccccc2[nH]c1=O	-102
Cc1ccc(NC(=O)CCC(=O)c2cccs2)c(Br)c1	-78.7
CCSc1nc(N)c2c3c(sc2n1)CCC3	-89
SMILES	aSyn 5UTR act
O=C(Nc1cccc2ccccc12)OCc1cncs1	-61.6
CCCn1c(NC(=O)c2ccc([N+](=O)[O-])o2)nc2ccccc21	-88
O=C(Nc1cccc([N+](=O)[O-])c1)C(=O)N1CCCCC1	-150.9
CC(Oc1ccc2c(c1)c1ccnc3c4ccccc4c(=O)n2c13)C(=O)NCCN1CCOCC1 (stereo not given)	-76
CC(=O)c1sc(NC(=O)c2cnc(Cl)c(Cl)c2)nc1C	-128
Cc1ccc(Nc2ncnc3c2oc2ccccc23)cc1	-114.5
CCOc1cc(CNCCc2ccc(S(N)(=O)=O)cc2)ccc1OCc1ccc(Cl)cc1	0
O=C(NC(=S)Nc1ncccn1)c1ccc(F)cc1	-203
COc1cc(/C=N/NC(=O)c2ccccn2)cc2c1OCO2	-95
C=CCn1c(-c2ccc(OC)cc2)nc2ccccc21	-73
N#CCC(=O)N/N=C\c1ccc(OC/C=C/c2ccccc2)cc1	-146.3
O=C(COc1ccccc1)Nc1ccc(-c2nnc(-c3ccco3)o2)cc1	-84
O=C(CSc1nnc(-c2ccccc2O)o1)N1CCOCC1	-69.4
CCOC(=O)N1CCN(S(=O)(=O)c2ccc(C(=O)NNc3nc4c(C)cc(C)cc4s3)cc2)CC1	0
Cc1cccnc1CN1CCN(C(=O)CCc2nnc(CCc3ccccc3)o2)CC1	-72
CC(=O)Nc1ccc(-c2csc(NCc3ccccc3)n2)cc1	-75
Cn1ccc(C(=O)Nc2ccc(Br)cc2Br)n1	-79
Cc1ccnc(NC(=S)NC(=O)/C=C/c2ccco2)c1	-334
COc1cccc(-c2cc(C(=O)N3CCCCC3C)no2)c1 (stereo not given)	-162
